Source: PubChem (Broad Institute)
IDE exosite inh – exo-site inhibitors of human IDE, primary screen, biochemical, fluorescence anisotropy, probe displacement | Insulin-degrading enzyme (Homo sapiens), P14735 | purified IDE, FL-6b probe fluorescence polarization; stronger effect = lower value | z-score at 20 µM | 17,000 tested, 6.3% active | AID 1259349, 2017;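 active means z-score of -3 or lower, meaning strong loss of probe binding signal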;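 further: His-tagged human IDE residues 42-1019 made in E. coli with 30 nM FL-6b probe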
Target sequence (P14735 42-1019 limits assumed): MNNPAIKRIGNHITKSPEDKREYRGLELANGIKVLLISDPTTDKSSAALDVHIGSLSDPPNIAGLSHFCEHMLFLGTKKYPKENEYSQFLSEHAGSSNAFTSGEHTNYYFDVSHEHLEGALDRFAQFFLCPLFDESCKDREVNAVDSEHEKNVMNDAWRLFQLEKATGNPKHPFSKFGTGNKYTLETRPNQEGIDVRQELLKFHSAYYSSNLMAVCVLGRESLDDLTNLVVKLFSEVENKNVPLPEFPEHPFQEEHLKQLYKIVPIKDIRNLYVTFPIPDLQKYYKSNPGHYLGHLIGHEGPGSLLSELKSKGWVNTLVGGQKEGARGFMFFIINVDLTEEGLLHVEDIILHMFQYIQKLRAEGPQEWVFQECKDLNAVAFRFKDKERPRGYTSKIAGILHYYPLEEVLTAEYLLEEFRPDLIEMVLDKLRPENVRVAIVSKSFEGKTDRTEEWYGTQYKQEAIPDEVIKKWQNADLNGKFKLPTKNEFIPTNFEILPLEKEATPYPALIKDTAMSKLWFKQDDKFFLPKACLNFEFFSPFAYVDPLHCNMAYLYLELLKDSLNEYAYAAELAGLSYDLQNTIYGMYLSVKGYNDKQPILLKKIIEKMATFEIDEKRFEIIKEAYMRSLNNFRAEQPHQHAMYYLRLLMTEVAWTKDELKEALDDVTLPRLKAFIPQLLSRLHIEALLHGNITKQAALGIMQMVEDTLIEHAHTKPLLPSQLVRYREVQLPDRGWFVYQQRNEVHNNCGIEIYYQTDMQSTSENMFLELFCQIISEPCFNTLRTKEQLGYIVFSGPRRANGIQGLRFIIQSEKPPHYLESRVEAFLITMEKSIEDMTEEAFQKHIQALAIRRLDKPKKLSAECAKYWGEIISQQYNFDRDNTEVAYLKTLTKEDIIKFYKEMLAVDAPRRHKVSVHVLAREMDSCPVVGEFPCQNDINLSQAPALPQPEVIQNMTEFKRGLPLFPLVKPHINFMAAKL
The depositor's hits bear a star; ! = a repeat was not active. Only a selection was taken, and hits are over-represented in it overall.

SMILES	IDE exosite inh
C/C=C/c1ccc([C@@H]2[C@H](C#N)N(C(=O)c3cccnc3)[C@H]2CO)cc1	0.325
COCC(=O)N1CCCCN2[C@H](CO)[C@@H](c3ccc(-c4ccc(F)cc4)cc3)[C@H]2C1	1.34
COc1cccc(NC(=O)N2[C@@H]3CNC[C@H]2C3c2ccc(-c3cccnc3)cc2)c1 (stereo partly specified)	-0.474
O=C(C[C@H]1C[C@@H]2c3cc(NS(=O)(=O)c4ccccc4)ccc3O[C@@H]2[C@@H](CO)O1)N1CCOCC1	0.542
O=C(c1ccncc1)N1CC(=O)N2[C@H](CO)[C@H](c3ccc(-c4ccccc4)cc3)[C@@H]2C1	2.16
Cc1ccccc1-c1ccc(C2[C@H]3CNC[C@@H]2N3C(=O)Nc2ccc(Cl)cc2)cc1 (stereo partly specified)	-3.57*!
COc1ccc(C#Cc2ccc([C@H]3[C@@H](CO)N4CCCCN(C)C[C@H]34)cc2)cc1	2
Cc1ccccc1S(=O)(=O)N1[C@@H](C#N)[C@H](c2ccc(-c3ccccc3)cc2)[C@@H]1CO	0.787
CN(C)C(=O)c1ccc(-c2ccc([C@@H]3[C@@H](CO)N4CCCCN(Cc5ccncc5)C[C@H]34)cc2)cc1	1.06
CN1C(=O)c2cc(NC(=O)C3CCOCC3)ccc2OC[C@H]2O[C@H](CC(=O)NCC3CCCCC3)CC[C@H]21	-1.01
COc1ccc(C[C@H]2CCn3cc(nn3)COC[C@@H](C)NC2=O)cc1	1.34
O=C(c1ccc(F)cc1)N1CC(=O)N2[C@H](CO)[C@@H](c3ccc(-c4ccccc4F)cc3)[C@H]2C1	0.687
N#C[C@@H]1[C@@H](c2ccc(-c3ccncc3)cc2)[C@@H](CO)N1C(=O)CN1CCOCC1	2.24
Cc1ccccc1S(=O)(=O)N1CC(=O)N2[C@@H](CO)[C@H](c3ccc(C#CCC4CCCC4)cc3)[C@@H]2C1	4.98
CCC(=O)NC[C@@H]1[C@@H](c2ccccc2)[C@@H](CO)N1C(=O)C1CC1	4.06
CC[C@@H]1CC=CC[C@@H](C)Oc2ccccc2C(=O)N(C)[C@@H](C)C(=O)N1 (mixture of isomers)	1.54
O=C(Cc1cccnc1)N1CC(=O)N2[C@H](CO)[C@H](c3ccc(C#CC4CCCCC4)cc3)[C@@H]2C1	-2.28
COc1cccc(-c2ccc(C3[C@H]4CNC[C@@H]3N4C(=O)Nc3ccccc3Cl)cc2)c1 (stereo partly specified)	-1.83
O=C(C1CCCC1)N1CC(=O)N2[C@H](CO)[C@H](c3ccc(-c4ccccc4F)cc3)[C@@H]2C1	-3.64*
COCC(=O)N1CC(=O)N2[C@H](C1)[C@H](c1ccc(C#Cc3cccnc3)cc1)[C@@H]2CO	1.45
Cc1ccccc1-c1ccc([C@@H]2[C@@H](CO)N3C(=O)CN(S(C)(=O)=O)C[C@H]23)cc1	-1.54
CN1C(=O)c2cc(NC(=O)c3cnccn3)ccc2OC[C@H]2O[C@@H](CC(=O)N[C@@H]3CCN(Cc4ccccc4)C3)CC[C@@H]21	-6.99*
C[C@@H]1CCCCO[C@@H](CN(C)Cc2ccc3c(c2)OCO3)[C@@H](C)CN([C@H](C)CO)C(=O)c2cc(NS(=O)(=O)c3cn(C)cn3)ccc2O1	2
COc1ccccc1-c1ccc([C@H]2[C@@H](C#N)N(C(=O)CN(C)C)[C@@H]2CO)cc1	-4.2*
CO[C@H]1CN(C)C(=O)c2ccc(NC(=O)Nc3ccccc3Cl)cc2OC[C@@H](C)NC[C@@H]1C	-0.955
SMILES	IDE exosite inh
CC(C)NC(=O)N1CC(=O)N2[C@@H](CO)[C@H](c3ccc(/C=C/c4ccccc4)cc3)[C@@H]2C1	-3.36*
COc1ccc(-c2ccc([C@H]3[C@H](C#N)N(C(=O)C4CC4)[C@H]3CO)cc2)cc1	-0.559
O=C(C1CCOCC1)N1CC(=O)N2[C@@H](CO)[C@H](c3ccc(C#Cc4cccc(F)c4)cc3)[C@@H]2C1	-6.61*
O=C(Nc1cccc(F)c1)N1CC(=O)N2[C@H](CO)[C@H](c3ccc(C#CCC4CCCC4)cc3)[C@H]2C1	3.08
CS(=O)(=O)N1CCCCN2[C@H](CO)[C@H](c3ccc(Br)cc3)[C@@H]2C1	0.759
O=C(C1CCC1)N1CC(=O)N2[C@H](CO)[C@@H](c3ccc(Br)cc3)[C@H]2C1	-0.543
CO[C@H](CN(C)C(=O)c1ccccc1F)[C@@H](C)CN([C@H](C)CO)S(=O)(=O)c1ccc(F)cc1	1.35
COc1cccc(-c2ccc([C@H]3[C@@H](C#N)N(C(=O)Cc4ccncc4)[C@@H]3CO)cc2)c1	-3.76*
CN(C)C(=O)c1cccc(-c2ccccc2[C@@H]2[C@@H](C#N)N(C(=O)C3CC3)[C@H]2CO)c1	4.27
Cn1cnc(S(=O)(=O)N2CCCCN3[C@@H](CO)[C@H](c4ccc(-c5ccccc5F)cc4)[C@@H]3C2)c1	0.109
Cc1ccc(S(=O)(=O)Nc2ccc3c(c2)C(=O)N(C)[C@H]2CC[C@@H](CC(=O)NCCc4ccncc4)O[C@@H]2CO3)cc1	0.00114
COc1cccc(-c2ccc([C@@H]3[C@@H](CO)N4CCCCN(C(=O)c5ccc(F)cc5)C[C@@H]34)cc2)c1	-0.756
COc1cccc(-c2ccc([C@@H]3[C@@H](CO)N4CCCCN(C(=O)c5ccc(F)cc5)C[C@H]34)cc2)c1	-1.66
CCCC#Cc1ccc([C@@H]2[C@H](CO)N3C(=O)CN(C(=O)Cc4cccnc4)C[C@@H]23)cc1	-0.582
C[C@@H]1CC=CC[C@@H](c2ccc3c(c2)OCO3)NC(=O)[C@@H](C)N(C)C(=O)c2ccccc2O1 (mixture of isomers)	-0.303
Cc1ccccc1-c1ccc([C@H]2[C@@H](CO)N3C(=O)CN(C(=O)Cc4ccccn4)C[C@@H]23)cc1	-17.3*
CCCC#Cc1ccc([C@@H]2[C@H]3CN(CC4CC4)CCCCN3[C@H]2CO)cc1	2.73
CCS(=O)(=O)N1CC(=O)N2[C@H](CO)[C@@H](c3ccc(C#CCC4CCCC4)cc3)[C@H]2C1	1.57
CN1CCCCN2[C@H](C1)[C@@H](c1ccc(C#Cc3ccccc3F)cc1)[C@@H]2CO	-3.44*
O=C(CN1CCOCC1)N1CC(=O)N2[C@H](C1)[C@H](c1ccc(C3=CCCCC3)cc1)[C@@H]2CO	-0.859
COc1cccc(C#Cc2ccc([C@H]3[C@H](CO)N4C(=O)CN(S(=O)(=O)c5ccccc5C)C[C@@H]34)cc2)c1	0.37
Cc1ccc(-c2ccc(C3[C@H]4CNC[C@@H]3N4S(=O)(=O)c3ccccc3)cc2)cc1 (stereo partly specified)	4.97
N#C[C@H]1[C@@H](c2ccccc2-c2cccc(F)c2)[C@@H](CO)N1C(=O)C1CC1	0.777
CCC(=O)NC[C@H]1N[C@H](CO)[C@@H]1c1ccc(-c2ccccc2F)cc1	-0.798
O=C(c1cnccn1)N1CC(=O)N2[C@H](CO)[C@H](c3ccc(-c4cccc(F)c4)cc3)[C@H]2C1	-2.65
SMILES	IDE exosite inh
O=C(NC[C@H]1N[C@H](CO)[C@H]1c1ccccc1)C1CC1	0.175
COCC#Cc1ccc([C@@H]2[C@@H](CO)N3C(=O)CN(C(=O)C4CCC4)C[C@@H]23)cc1	4.04
COc1cccc(S(=O)(=O)N2CCCCN3[C@H](CO)[C@@H](c4ccc(-c5cncnc5)cc4)[C@@H]3C2)c1	-0.616
O=C(c1ccccc1)N1CC(=O)N2[C@@H](CO)[C@@H](c3ccc(C#CC4CC4)cc3)[C@@H]2C1	0.998
COc1cccc(-c2ccc([C@H]3[C@H](C#N)N(C(=O)c4ccccn4)[C@H]3CO)cc2)c1	-2.87
CS(=O)(=O)N1CCCCN2[C@H](C1)[C@H](c1ccc(C3=CCCC3)cc1)[C@@H]2CO	2.96
CC(C)[C@@H]1CCc2cnnn2COC[C@@H](Cc2ccccc2)NC1=O	-0.472
